A selection: hits, their analogues and other compounds. The true share with any hit is near 2.9%.
proKLK7 act: proKLK7 zymogen activators, primary screen, biochemical, fluorescence intensity. Kallikrein-7 (Homo sapiens), P49862. purified proKLK7, EDANS-DABCYL substrate fluorescence; 100% is mature enzyme control, 0% vehicle. activation, % at 7 µM. actives 0.9% (n = 370,000). AID 652039, 2013;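 active = activation above the mean of all tested compounds plus 3 SD, computed per campaign excluding outliers beyond control limits, cut at about 13% in these data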
Target sequence (P49862 whole entry, looked up): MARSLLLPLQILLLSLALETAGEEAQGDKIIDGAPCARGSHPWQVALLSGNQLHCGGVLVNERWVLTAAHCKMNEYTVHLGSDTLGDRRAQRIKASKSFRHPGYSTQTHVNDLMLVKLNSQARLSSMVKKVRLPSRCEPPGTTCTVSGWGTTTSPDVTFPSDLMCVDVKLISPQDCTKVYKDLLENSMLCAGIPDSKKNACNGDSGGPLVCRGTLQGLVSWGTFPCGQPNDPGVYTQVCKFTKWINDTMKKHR
PLCb3 inh: human PLC-beta3 inhibitors, primary screen, biochemical, fluorescence. inhibition, % at 12.2 µM. 1-phosphatidylinositol 4,5-bisphosphate phosphodiesterase beta-3 (Homo sapiens), Q01970. AID 720704, 2013. Purified PLC-beta3, fluorogenic substrate. actives 0.18% (n = 370,000); in the data active = inhibition above about 11%;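 also: 0% = median of compound wells on plate and 100% = full blocker control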
PLC-gamma1 inh: PLC-gamma1 enzyme inhibitors, primary screen, biochemical, fluorescence, purified enzyme | 1-phosphatidylinositol 4,5-bisphosphate phosphodiesterase gamma-1 (Homo sapiens), P19174 | fluorogenic substrate | AID 720700, 2013 | inhibition, % at 12.2 µM | actives 0.84% (n = 370,000)
ADAM10 inh: human ADAM10 inhibitors, primary screen, biochemical, QFRET, HTS | actives 0.62% (n = 370,000) | Disintegrin and metalloproteinase domain-containing protein 10 (Homo sapiens), O14672 | inhibition, % at 7 µM | recombinant ADAM10, EDANS/DABCYL FRET peptide cleavage, 3 h;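 active = inhibition above a per-campaign cutoff equal to the mean of compounds falling between control-based bounds plus 3 SD, cut at about 20% in these data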;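 also: 0% = DMSO wells while the 100% control is not disclosed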
ADAM17 inh: ADAM17 inhibitors, primary screen, biochemical, QFRET. Disintegrin and metalloproteinase domain-containing protein 17 (Homo sapiens), P78536. recombinant ADAM17, EDANS/DABCYL FRET peptide cleavage. inhibition, % at 6.95 µM. actives 0.83% (n = 370,000). AID 720648, 2013;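 active = inhibition above the mean of compounds lying between control limits plus 3 SD, set per campaign, cut at about 8.5% in these data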;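 also: 0% = DMSO-only wells as the low control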
PLCg1 ctr: PLC-gamma1 enzyme inhibitors, counter-screen for PLC-beta3 inhibitor project, biochemical, fluorescence; actives 3.1% (n = 3,300); shares compounds with PLC-gamma1 inh; purified PLC-gamma1, fluorogenic substrate; inhibition, % at 12.3 µM
PLCb3 confirm: PLC-beta3 inhibitor confirmation, biochemical, fluorescence, purified enzyme. shares compounds with PLC-gamma1 inh. fluorogenic substrate fluorescence. inhibition, % at 12.3 µM. actives 1% (n = 3,300). AID 743261, 2014; in the data active = inhibition above about 11%
* = called active by the depositor; i = inactive; nt = no result shown. Rule as the data show it, unless noted: active = inhibition above about 9.5%; inactive = the rest.

SMILES | proKLK7 act | PLCb3 inh | PLC-gamma1 inh | ADAM10 inh | ADAM17 inh | PLCg1 ctr | PLCb3 confirm
Cc1ccc(CNC(=O)c2cnc(-c3ccccn3)nc2C(F)(F)F)cc1 | 0 | 4 | 3 | 4 | 0 | nt | nt
CCCn1nc(C(=O)NCC(C)(C)N2CCOCC2)c2ccccc2c1=O | 0 | 9 | 9.7* | 12 | 0 | -3 | -1
C/C(=N\Nc1ccc(F)cc1F)c1ccccc1O | 0 | 2 | 12* | 8 | -4 | -6 | -5
Cc1ccc(-n2nc3c(=O)n(CCCC(=O)NCc4ccccc4C)nc(C)c3c2C)cc1 | 0 | -2 | 14* | -1 | 3 | -8 | -3
COc1ccc(C2CC(c3ccccc3OC(C)=O)=NN2C(C)=O)cc1 (stereo not given) | 0 | -9 | 3 | 3 | 2 | nt | nt
COC1OC(c2ccccc2)=C(c2ccc(C(N)=O)cc2)c2ccc(F)cc21 (stereo not given) | 0 | -3 | -4 | -12 | -3 | nt | nt
COc1ccc(N2C(=O)c3ccccc3NC2c2cccnc2)cc1 (stereo not given) | 0 | -31 | -23 | -58 | -20 | nt | nt
O=C(O)c1ccc2c(c1Nc1ccccc1)C(=O)c1ccccc1C2=O | 0 | 2 | 10* | 5 | 3 | 4 | 4
NS(=O)(=O)c1ccc(CNC(=O)C2(c3ccc(Cl)cc3)CC2)cc1 | 0 | -7 | 5 | -3 | -3 | nt | nt
O=C(COC(=O)c1ccccc1[N+](=O)[O-])Nc1cc(S(=O)(=O)N2CCOCC2)ccc1N1CCCC1 | 0 | -6 | 12* | 4 | 5 | 2 | 3
O=C(O)c1cccc(S(=O)(=O)NCC2COc3ccccc3O2)c1 (stereo not given) | 0 | 1 | 9.8* | -13 | 4 | -8 | -2
CC(C)C(NC(=O)[C@H](Cc1ccc(O)cc1)NC(=O)OC(C)(C)C)P(=O)(O)OC(Cc1ccccc1)C(=O)O (stereo not given in full) | nt | 0 | -2 | -5 | -6 | nt | nt
CC(=O)c1ccc(OCC(O)COc2ccc(C(C)=O)cc2)cc1 | 1 | 9 | 11* | 6 | 5 | 1 | 4
Cc1ncc(C[n+]2csc(CCOC(=O)CC3C4CC5CC(C4)CC3C5)c2C)c(N)n1 (stereo not given) | 2 | 3 | 9.8* | 11 | 4 | -4 | -1
CCOc1cccc(CN2CCC(n3nccc3NC(=O)c3ccc4c(c3)OCO4)CC2)c1 | -1 | -3 | 10* | 5 | -1 | 1 | 3
CCN(CC)C(=O)c1cc2c(=O)oc3ccccc3c2s1 | -1 | 6 | 11* | -7 | 7 | -5 | -3
CC(C)NC(=O)OC[C@@H]1CSCCS(=O)(=O)N1 | 0 | 7 | 2 | -12 | 5 | nt | nt
CC(=O)N=c1sc(C(C)(C)C)c(C)n1C | 0 | 1 | 9.8* | 7 | 3 | -2 | -4
CNC(=O)OCc1nc(SC2CCCCO2)n(C)c1COC(=O)NC (stereo not given) | 0 | 0 | 0 | 5 | -4 | nt | nt
CCNC(=O)COC(=O)COc1ccc(Cl)cc1C | -1 | 0 | 0 | -9 | -1 | nt | nt
Cc1cnn(-c2cc(N/N=C/c3ccccc3F)ncn2)c1 | -1 | 5 | 12* | 7 | 5 | -7 | -3
COc1ccc(CN2C(=O)CN=C2Nc2cccc(C)c2C)cc1 | 0 | 6 | 9.8* | 8 | 5 | -4 | -1
COc1cc(-c2nnc(SCC3(c4ccccc4)OCCO3)o2)cc(OC)c1OC | 0 | -1 | 12* | 4 | 1 | -4 | 0
O=C(c1ccco1)N1CCN(C(=O)c2cc3ccccc3oc2=O)CC1 | 0 | -7 | 0 | 2 | -5 | nt | nt
COc1ccc2c(C)c(Cl)c(=O)oc2c1 | 7 | -306 | -264 | i | i | nt | nt
SMILES | proKLK7 act | PLCb3 inh | PLC-gamma1 inh | ADAM10 inh | ADAM17 inh | PLCg1 ctr | PLCb3 confirm
OC(c1ccccc1)(c1ccccc1)C1CCN(CCCOc2ccc(Br)cc2)CC1 | 0 | 4 | 4 | 9 | 6 | nt | nt
NS(=O)(=O)c1cc(C(=O)OCC(=O)Nc2ccc(Cl)cc2[N+](=O)[O-])ccc1Cl | 0 | 0 | 3 | 2 | 1 | nt | nt
O=C(N/N=C/c1ccccn1)c1ccccc1 | 0 | 5 | 11* | 3 | 3 | -11 | -6
COc1ccc2c(c1)OC(O)(C(F)F)CC2=O (stereo not given) | 0 | 2 | 12* | 3 | 3 | -9 | -3
COc1ccc2c(c1)CCCN2C(=O)C1CCCN(S(=O)(=O)c2ccc(Br)s2)C1 (stereo not given) | 0 | -1 | 1 | -1 | 5 | nt | nt
Cc1ccc(N2CSC3=C(C#N)C(c4cccs4)CC(=O)N3C2)cc1 (stereo not given) | 1 | -16 | -15 | -14 | -3 | nt | nt
CCOC(=O)[C@]12CCCC=C1N(CCCOC)C(=O)[C@@H]2CC(=O)N1CCC(c2ccccc2)CC1 | 0 | 1 | -1 | -2 | -6 | nt | nt
COC(=O)C1=C(C)N(Cc2ccccc2)C(=NCc2cccc(C(F)(F)F)c2)N[C@H]1c1cccc(F)c1 | 0 | 3 | 13* | 2 | 0 | -7 | -9
O=C(CCc1nnc(Cc2c[nH]c3ccccc23)o1)NC1CCCC1 | 0 | 4 | 12* | 7 | 6 | -5 | -4
CCCC[C@H]1C2CC(OC(=O)Nc3cc(C)cc(C)c3)C(C2)[C@H]2CCCCN21 (stereo not given in full) | 0 | 1 | 1 | 3 | -1 | nt | nt
CCOC(=O)c1cc2c(nc1N)CCCC2 | 5 | -86 | -54 | i | -192 | nt | nt
CCC(C)c1ccccc1NS(=O)(=O)c1cnn(CC)c1 (stereo not given) | -1 | 4 | 9.8* | 9 | 2 | -2 | 1
COC1OC2COC(c3ccccc3)OC2C(NC(C)=O)C1OC(C)=O (stereo not given) | 0 | 14* | 10* | 11 | 6 | 1 | 4
OC(c1cc(F)cc(Cl)c1)c1ncc(-c2ccccc2C(F)(F)F)[nH]1 (stereo not given) | 1 | 3 | 3 | 5 | 5 | nt | nt
Cc1cc(OCc2nn[nH]n2)c2c(C)c(CC(=O)O)c(=O)oc2c1 | 12 | -461 | -377 | i | -234 | nt | nt
CCOC(=O)NC(=O)c1cn(Nc2ncc(Cl)cc2C(F)(F)F)c(=O)[nH]c1=O | 0 | -8 | 0 | 0 | -1 | nt | nt
CC(O)(c1cccc(F)c1)c1nc(-c2cccc(F)c2)cs1 (stereo not given) | 0 | -3 | 11* | 2 | 5 | -2 | 0
COc1ccc(CN(C)C(=O)c2ccc(NS(=O)(=O)c3ccc4[nH]c(=O)[nH]c4c3)cc2)c(OC)c1 | 0 | -2 | 15* | 3 | 0 | 1 | -5
